Common to all, as to assay: DAPPL (digital affinity profiling via proximity ligation, sequencing); 10 mM Tris-HCl pH 7.5, 50 mM NaCl, 1 mM DTT, 4% glycerol, room temperature, 30 min; GST-TFs on glutathione beads, 16-mer random dsDNA library, 0.1% formaldehyde crosslink after washing; high values mean tight binding
The target in one experiment is T1, FEV (Homo sapiens, UniProt Q99581 1-238).
T1 sequence: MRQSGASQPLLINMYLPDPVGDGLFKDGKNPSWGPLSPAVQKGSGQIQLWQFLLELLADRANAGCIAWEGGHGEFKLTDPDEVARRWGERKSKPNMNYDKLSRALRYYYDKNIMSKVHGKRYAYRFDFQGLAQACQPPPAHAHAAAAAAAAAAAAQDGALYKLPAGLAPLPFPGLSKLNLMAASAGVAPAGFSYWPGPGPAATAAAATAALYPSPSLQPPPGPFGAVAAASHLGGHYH
Conditions: protein: recombinant; tags: N-terminal GST; dsDNA, one strand shown. In a few lines: (§1)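 Binding signal is each hexamer's read frequency for a factor divided by its frequency in the tag-only sample. The factors were GST-fused human transcription factors from yeast, captured on glutathione beads, DNA-barcoded and pooled with that sample. Pools were incubated with 200 nmole of a random double-stranded 16-mer DNA library in Tris/NaCl/DTT/glycerol buffer at room temperature for 30 min, then washed, crosslinked with 0.1% formaldehyde, proximity-ligated with BsaI/T4 ligase (1 h, 37 °C), PCR-amplified and sequenced on an Illumina NextSeq500.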

The next experiment addresses ETV5 (Homo sapiens, UniProt P41161 1-510). The note with it: protein: recombinant; tags: N-terminal GST; dsDNA, one strand shown. In short, it runs like this: as §1
In the next experiment the target is HSF1 (Homo sapiens, UniProt Q00613 1-529). Conditions: protein: recombinant; tags: N-terminal GST; chain copies: 3; dsDNA, one strand shown. In a few lines: as §1
The target in the next experiment is T2, SPIC (Homo sapiens, UniProt Q8N5J4 1-248).
T2 sequence: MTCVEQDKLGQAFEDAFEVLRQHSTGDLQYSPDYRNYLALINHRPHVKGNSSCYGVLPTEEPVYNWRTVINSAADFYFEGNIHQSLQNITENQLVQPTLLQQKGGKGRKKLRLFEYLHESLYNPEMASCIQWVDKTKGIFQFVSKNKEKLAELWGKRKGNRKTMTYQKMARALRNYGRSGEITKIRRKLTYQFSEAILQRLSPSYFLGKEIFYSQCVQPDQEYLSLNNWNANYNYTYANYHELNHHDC
Conditions: protein: recombinant; tags: N-terminal GST; dsDNA, one strand shown. In a few lines:
as §1

A further experiment has as its target ELF4 (Homo sapiens, UniProt Q99607 1-663). Conditions: protein: recombinant; tags: N-terminal GST; dsDNA, one strand shown. In short, it runs like this:
as §1

The target in a further experiment is T3, ELK4 (Homo sapiens, UniProt P28324-2 1-405).
T3 sequence: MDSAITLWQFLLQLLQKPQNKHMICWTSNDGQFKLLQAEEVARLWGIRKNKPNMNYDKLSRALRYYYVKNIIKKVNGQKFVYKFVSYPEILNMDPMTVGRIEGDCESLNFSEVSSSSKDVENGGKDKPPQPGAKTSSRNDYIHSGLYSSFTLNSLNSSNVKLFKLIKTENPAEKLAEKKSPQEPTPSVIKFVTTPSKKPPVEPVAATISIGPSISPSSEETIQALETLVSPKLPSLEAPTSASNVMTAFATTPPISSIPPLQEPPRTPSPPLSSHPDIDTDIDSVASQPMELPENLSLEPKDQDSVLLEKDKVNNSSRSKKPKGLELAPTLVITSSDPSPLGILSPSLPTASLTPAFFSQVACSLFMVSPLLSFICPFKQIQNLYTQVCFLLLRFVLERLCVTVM
Conditions: protein: recombinant; tags: N-terminal GST; dsDNA, one strand shown. In short, it runs like this:
as §1

The target of a further experiment is T4, ETV2 (Homo sapiens, UniProt O00321 1-342).
T4 sequence: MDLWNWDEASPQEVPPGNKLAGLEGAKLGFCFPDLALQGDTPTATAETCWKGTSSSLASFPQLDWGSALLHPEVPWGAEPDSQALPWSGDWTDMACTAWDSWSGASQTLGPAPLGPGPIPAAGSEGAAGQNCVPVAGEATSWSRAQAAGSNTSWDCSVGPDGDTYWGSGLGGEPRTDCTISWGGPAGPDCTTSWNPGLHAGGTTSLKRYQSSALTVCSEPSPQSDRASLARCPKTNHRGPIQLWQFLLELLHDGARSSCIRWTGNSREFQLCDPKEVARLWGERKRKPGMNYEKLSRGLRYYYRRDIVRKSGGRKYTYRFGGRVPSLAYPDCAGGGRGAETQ
The note with it: protein: recombinant; tags: N-terminal GST; dsDNA, one strand shown. In short, it runs like this:
as §1

The next experiment addresses T5, ELF3 (Homo sapiens, UniProt P78545 1-371).
T5 sequence: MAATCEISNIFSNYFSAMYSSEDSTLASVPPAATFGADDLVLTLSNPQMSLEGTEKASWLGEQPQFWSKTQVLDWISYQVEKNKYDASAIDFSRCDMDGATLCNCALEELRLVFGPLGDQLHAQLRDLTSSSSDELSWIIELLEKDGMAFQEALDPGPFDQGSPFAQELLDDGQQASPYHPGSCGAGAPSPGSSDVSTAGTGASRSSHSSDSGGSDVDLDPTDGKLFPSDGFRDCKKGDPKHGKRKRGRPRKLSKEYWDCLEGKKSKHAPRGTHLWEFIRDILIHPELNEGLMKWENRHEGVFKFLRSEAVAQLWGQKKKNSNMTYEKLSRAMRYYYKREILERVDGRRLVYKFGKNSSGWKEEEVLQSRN
Conditions: protein: recombinant; tags: N-terminal GST; dsDNA, one strand shown. In a few lines: as §1

Another experiment addresses CRX (Homo sapiens, UniProt O43186 1-299). The note with it: protein: recombinant; tags: N-terminal GST; dsDNA, one strand shown. In a few lines:
as §1

A further experiment addresses ETV1 (Homo sapiens, UniProt P50549 1-477). The note with it: protein: recombinant; tags: N-terminal GST; dsDNA, one strand shown. In a few lines:
as §1

The target in another experiment is T6, ERF (Homo sapiens, UniProt P50548 1-548).
T6 sequence: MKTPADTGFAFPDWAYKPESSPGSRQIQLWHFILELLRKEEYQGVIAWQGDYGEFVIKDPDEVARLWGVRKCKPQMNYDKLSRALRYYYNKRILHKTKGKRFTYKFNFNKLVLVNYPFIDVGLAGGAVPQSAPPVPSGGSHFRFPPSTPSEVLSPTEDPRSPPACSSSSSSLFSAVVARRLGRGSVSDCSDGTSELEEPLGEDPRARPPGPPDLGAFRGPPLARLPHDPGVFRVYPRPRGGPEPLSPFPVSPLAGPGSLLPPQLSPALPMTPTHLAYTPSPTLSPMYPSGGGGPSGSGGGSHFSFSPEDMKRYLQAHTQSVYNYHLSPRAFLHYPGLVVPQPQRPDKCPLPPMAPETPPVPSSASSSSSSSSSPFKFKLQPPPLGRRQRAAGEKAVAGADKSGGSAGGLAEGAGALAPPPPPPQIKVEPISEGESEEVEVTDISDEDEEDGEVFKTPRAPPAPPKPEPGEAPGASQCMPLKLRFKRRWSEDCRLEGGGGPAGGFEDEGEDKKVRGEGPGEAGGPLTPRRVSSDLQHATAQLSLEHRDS
The note with it: protein: recombinant; tags: N-terminal GST; dsDNA, one strand shown. In a few lines: as §1

A further experiment addresses T7, ETV3L (Homo sapiens, UniProt Q6ZN32 1-361).
T7 sequence: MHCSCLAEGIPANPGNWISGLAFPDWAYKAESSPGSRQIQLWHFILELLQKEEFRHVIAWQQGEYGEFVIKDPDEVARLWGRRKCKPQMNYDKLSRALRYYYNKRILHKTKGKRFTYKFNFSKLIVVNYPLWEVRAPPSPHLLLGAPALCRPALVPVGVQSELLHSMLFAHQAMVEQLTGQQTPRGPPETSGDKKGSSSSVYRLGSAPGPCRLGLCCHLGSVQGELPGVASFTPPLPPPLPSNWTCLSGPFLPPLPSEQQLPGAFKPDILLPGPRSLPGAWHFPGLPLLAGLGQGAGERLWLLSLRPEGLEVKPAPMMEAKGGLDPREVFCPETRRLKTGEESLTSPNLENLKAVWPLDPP
Conditions: protein: recombinant; tags: N-terminal GST; dsDNA, one strand shown. In short, it runs like this:
as §1

The next experiment deals with T8, ETS2 (Homo sapiens, UniProt P15036 1-469).
T8 sequence: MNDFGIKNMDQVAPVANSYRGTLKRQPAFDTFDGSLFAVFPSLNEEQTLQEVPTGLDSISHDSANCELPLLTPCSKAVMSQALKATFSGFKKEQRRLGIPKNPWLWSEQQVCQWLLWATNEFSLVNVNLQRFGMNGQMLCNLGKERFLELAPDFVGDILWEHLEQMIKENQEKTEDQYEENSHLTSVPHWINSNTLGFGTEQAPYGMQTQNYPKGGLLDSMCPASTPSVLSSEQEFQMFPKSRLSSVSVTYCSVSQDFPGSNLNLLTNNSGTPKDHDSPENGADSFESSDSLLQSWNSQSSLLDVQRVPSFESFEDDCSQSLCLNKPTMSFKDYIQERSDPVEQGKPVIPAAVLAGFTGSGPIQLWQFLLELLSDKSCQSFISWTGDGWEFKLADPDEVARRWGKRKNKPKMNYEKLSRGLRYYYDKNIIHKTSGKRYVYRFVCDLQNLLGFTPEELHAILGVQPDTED
Conditions: protein: recombinant; tags: N-terminal GST; dsDNA, one strand shown. In a few lines:
as §1

The target in another experiment is T9, SPDEF (Homo sapiens, UniProt O95238 1-335).
T9 sequence: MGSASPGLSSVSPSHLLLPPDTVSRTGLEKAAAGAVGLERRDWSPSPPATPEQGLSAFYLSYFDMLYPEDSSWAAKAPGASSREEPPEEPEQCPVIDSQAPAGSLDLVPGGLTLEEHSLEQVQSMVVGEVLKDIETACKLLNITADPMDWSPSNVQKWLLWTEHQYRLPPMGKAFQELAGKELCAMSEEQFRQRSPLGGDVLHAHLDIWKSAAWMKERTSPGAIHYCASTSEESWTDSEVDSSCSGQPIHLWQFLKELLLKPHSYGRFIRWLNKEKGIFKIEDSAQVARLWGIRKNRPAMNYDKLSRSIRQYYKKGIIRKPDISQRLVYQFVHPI
The note with it: protein: recombinant; tags: N-terminal GST; dsDNA, one strand shown. In a few lines:
as §1

In a further experiment the target is T10, ETV7 (Homo sapiens, UniProt Q9Y603 1-341).
T10 sequence: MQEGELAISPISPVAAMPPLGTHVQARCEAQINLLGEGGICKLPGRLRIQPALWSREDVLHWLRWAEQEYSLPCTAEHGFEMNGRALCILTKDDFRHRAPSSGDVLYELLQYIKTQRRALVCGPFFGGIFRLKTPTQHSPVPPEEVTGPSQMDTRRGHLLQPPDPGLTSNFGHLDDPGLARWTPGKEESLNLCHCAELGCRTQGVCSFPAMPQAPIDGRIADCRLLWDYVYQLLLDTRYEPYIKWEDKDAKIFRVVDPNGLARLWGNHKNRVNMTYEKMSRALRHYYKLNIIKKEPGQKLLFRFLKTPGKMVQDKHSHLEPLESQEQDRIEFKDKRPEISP
The note with it: protein: recombinant; tags: N-terminal GST; dsDNA, one strand shown. In short, it runs like this:
as §1

Another experiment deals with T11, ELF5 (Homo sapiens, UniProt Q9UKW6-2 1-255).
T11 sequence: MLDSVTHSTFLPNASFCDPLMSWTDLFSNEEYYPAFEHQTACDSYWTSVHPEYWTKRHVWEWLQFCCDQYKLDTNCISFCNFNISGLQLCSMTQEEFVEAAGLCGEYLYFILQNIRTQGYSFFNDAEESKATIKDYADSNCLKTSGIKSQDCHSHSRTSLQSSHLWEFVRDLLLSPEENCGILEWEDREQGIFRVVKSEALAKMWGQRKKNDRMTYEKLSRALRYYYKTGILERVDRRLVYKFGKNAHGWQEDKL
The note with it: protein: recombinant; tags: N-terminal GST; dsDNA, one strand shown. In short, it runs like this:
as §1

The next experiment has as its target T12, ETV3 (Homo sapiens, UniProt P41162-2 1-143).
T12 sequence: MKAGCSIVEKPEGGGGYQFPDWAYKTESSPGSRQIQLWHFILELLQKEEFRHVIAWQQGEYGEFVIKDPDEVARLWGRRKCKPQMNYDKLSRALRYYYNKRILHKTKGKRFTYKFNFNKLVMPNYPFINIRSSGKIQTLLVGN
Conditions: protein: recombinant; tags: N-terminal GST; dsDNA, one strand shown. In short, it runs like this:
as §1

In the next experiment the target is ETV6 (Homo sapiens, UniProt P41212 1-452). The note with it: protein: recombinant; tags: N-terminal GST; dsDNA, one strand shown. In short, it runs like this: as §1
ETV6, sequence (P41212 whole entry): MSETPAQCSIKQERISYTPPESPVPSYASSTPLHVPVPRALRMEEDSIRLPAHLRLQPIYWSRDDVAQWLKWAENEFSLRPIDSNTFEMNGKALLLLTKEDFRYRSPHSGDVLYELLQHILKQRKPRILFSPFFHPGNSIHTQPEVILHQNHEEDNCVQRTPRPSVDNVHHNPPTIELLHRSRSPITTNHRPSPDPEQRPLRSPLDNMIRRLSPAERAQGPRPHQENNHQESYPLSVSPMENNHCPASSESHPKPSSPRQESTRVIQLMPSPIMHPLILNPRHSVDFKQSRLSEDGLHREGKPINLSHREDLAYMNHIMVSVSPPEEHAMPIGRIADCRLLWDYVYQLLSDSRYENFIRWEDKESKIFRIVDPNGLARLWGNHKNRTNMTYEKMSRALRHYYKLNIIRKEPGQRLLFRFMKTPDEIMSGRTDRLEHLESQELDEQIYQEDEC

HSF1, sequence (Q00613 whole entry): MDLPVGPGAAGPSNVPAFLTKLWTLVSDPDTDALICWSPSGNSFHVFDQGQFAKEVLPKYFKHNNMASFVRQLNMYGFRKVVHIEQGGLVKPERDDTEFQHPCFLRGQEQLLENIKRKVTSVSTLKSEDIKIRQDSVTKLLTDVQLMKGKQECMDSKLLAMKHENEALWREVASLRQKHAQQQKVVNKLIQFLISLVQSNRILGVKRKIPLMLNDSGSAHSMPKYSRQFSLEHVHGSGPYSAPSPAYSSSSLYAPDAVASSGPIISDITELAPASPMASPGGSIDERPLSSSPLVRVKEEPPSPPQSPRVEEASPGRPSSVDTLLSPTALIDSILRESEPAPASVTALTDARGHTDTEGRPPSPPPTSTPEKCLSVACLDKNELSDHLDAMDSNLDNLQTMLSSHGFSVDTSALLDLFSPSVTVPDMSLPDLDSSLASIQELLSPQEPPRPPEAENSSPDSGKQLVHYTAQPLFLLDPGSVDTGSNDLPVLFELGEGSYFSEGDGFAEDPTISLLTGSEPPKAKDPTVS
CRX, sequence (O43186 whole entry): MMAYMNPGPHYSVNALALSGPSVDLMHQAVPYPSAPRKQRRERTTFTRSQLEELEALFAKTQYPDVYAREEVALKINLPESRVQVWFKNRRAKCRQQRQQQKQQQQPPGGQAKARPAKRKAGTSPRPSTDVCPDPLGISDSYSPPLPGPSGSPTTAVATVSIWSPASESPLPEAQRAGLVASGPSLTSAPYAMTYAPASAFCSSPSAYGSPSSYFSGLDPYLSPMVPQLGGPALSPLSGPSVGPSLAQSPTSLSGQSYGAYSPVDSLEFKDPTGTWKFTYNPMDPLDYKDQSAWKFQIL
ELF4, sequence (Q99607 whole entry): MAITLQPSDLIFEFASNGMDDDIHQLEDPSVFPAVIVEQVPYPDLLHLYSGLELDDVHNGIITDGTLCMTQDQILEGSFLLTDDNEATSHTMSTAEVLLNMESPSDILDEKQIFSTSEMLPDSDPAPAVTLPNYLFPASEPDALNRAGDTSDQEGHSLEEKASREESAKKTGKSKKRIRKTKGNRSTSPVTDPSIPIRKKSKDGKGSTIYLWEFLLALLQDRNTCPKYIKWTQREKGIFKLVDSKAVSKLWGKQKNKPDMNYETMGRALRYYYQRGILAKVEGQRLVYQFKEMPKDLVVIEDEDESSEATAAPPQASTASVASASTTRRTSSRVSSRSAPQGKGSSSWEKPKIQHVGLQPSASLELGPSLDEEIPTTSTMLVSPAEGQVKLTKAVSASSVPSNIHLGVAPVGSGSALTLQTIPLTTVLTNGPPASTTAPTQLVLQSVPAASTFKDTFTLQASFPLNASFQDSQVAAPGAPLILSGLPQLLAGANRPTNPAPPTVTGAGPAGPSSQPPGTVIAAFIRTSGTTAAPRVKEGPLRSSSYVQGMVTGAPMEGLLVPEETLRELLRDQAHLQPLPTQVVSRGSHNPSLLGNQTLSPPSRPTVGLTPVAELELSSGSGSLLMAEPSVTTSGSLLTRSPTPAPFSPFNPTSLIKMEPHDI
ETV5, sequence (P41161 whole entry): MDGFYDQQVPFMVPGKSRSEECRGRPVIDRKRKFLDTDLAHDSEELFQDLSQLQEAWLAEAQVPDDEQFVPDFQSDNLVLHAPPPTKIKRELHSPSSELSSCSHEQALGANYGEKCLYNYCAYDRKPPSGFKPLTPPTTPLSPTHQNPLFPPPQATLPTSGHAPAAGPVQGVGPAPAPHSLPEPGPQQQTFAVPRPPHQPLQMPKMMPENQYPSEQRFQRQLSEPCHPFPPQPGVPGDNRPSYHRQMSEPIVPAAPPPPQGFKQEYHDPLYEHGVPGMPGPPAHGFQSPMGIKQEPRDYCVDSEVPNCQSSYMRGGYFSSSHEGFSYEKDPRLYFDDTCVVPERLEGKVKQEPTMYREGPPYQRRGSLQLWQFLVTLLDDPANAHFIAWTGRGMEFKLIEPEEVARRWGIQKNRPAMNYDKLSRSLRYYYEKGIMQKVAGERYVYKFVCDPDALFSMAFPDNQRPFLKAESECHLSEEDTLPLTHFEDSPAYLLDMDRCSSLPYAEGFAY
ETV1, sequence (P50549 whole entry): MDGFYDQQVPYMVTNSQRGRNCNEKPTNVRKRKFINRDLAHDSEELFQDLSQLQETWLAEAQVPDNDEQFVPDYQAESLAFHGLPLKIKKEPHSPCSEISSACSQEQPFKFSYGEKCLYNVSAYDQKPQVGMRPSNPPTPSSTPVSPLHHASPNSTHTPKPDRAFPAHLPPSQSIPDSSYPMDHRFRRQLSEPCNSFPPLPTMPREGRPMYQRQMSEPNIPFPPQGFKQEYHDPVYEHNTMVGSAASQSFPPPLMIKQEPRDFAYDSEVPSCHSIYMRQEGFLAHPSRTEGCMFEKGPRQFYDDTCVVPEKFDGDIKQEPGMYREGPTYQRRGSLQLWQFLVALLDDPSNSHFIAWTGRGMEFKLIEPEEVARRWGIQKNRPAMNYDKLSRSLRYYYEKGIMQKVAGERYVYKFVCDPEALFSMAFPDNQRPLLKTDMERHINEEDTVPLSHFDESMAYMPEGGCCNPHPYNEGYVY

Consider CTGCTT, for which the binding signal with FEV was 1.8 fold enrichment (6-mer frequency, TF over GST control); with ETV5, 1.66 fold enrichment (6-mer frequency, TF over GST control); with HSF1, 1.53 fold enrichment (6-mer frequency, TF over GST control); with SPIC, 1.8 fold enrichment (6-mer frequency, TF over GST control); in the experiment with ELF4, 1.68 fold enrichment (6-mer frequency, TF over GST control); with ELK4, 1.88 fold enrichment (6-mer frequency, TF over GST control). Moreover, the binding signal was 1.93 fold enrichment (6-mer frequency, TF over GST control) in the experiment with ETV2; 1.28 fold enrichment (6-mer frequency, TF over GST control) with ELF3; 1.69 fold enrichment (6-mer frequency, TF over GST control) in the experiment with CRX; 1.73 fold enrichment (6-mer frequency, TF over GST control) with ETV1; 1.67 fold enrichment (6-mer frequency, TF over GST control) with ERF; 1.7 fold enrichment (6-mer frequency, TF over GST control) with ETV3L. Besides, the binding signal was 1.63 fold enrichment (6-mer frequency, TF over GST control) in the experiment with ETS2; 1.67 fold enrichment (6-mer frequency, TF over GST control) in the experiment with SPDEF; 1.57 fold enrichment (6-mer frequency, TF over GST control) in the experiment with ETV7; 1.64 fold enrichment (6-mer frequency, TF over GST control) with ELF5; 1.75 fold enrichment (6-mer frequency, TF over GST control) with ETV3; 1.71 fold enrichment (6-mer frequency, TF over GST control) with ETV6.
